The list is not random: actives were taken first. Their share in the collection is about 2.6%.
HIF-2a inh: HIF-2a inhibition; AID 624352; inhibition, % at 18.8 µM; 786-0 RCC cells HIF-2a reporter, luciferase luminescence, overnight; 360,000 tested, 0.72% active;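 active = inhibition of the luminescence signal of 40% or more relative to plate controls, in a single-dose primary screen at 18.75 µM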
Shn3 3UTR inh: Schnurri-3 reporter inhibition in Clone20 osteoblasts. Clone20 osteoblast Shn3 3'UTR firefly luciferase, 24 h. AID 588674. 360,000 tested, 0.52% active. inhibition, % at 12.5 µM;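 active = mean inhibition of at least 75% with every replicate also reaching 75%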;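 also: 0% = median of neutral control wells and 100% = pilot-screen positive control compound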
KKLEB tox: CF airway cell cytotoxicity counter-screen; KKLEB CF airway cells viability, ATPlite luminescence, overnight; active compounds read low; cells stimulated with P. aeruginosa culture filtrate; 360,000 tested, 0.36% active; activity change (cytotoxicity), % at 5 µM;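 active = corrected activity change at or below -50% at 5 µM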
Peg3 promoter: reduces Peg3 promoter-driven luciferase expression in HeLa. HeLa PEG-Prom luciferase reporter, luminescence, overnight. inhibition, % at 20 µM. 360,000 tested, 1.7% active;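 active = inhibition of at least 50% at 20 µM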
CF NFkB block: cystic fibrosis NF-kB activation inhibition | KKLEB NF-kB-GFP reporter, PAF-induced, GFP fluorescence overnight | inhibition, % at 5 µM | 360,000 tested, 0.86% active;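 active = at least 50% inhibition at 5 µM, scaled per plate between neutral and stimulator controls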;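 also: PAF is a Pseudomonas aeruginosa culture filtrate used as stimulus; plate controls were PAF-stimulated DMSO wells for no effect and unstimulated DMSO wells for full effect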
Starred values were filed as active, the others as inactive; / = no result given.

SMILES | HIF-2a inh | Shn3 3UTR inh | KKLEB tox | Peg3 promoter | CF NFkB block
COc1ccc(-n2nnnc2C(c2ccccc2OC(F)(F)F)N2CCC3(CC2)C(=O)NCN3c2ccccc2)cc1 (stereo not given) | -13.1 | -5.4 | -3.2 | 56.5* | 5.2
CCn1nc(/C=C/c2ccccc2)nc2c(=O)n(C)c(=O)nc1-2 | -19.9 | 97.8* | -21.8 | 94.1* | 76.4*
C=C(C)[C@@H]1C2C(=O)O[C@H]1[C@H]1OC(=O)[C@@]34OC3C[C@]2(O)[C@@]14C (stereo not given in full) | 2.7 | -1.6 | 27.7 | -2.6 | 4.5
Cc1ccccc1-n1c(O)c(C(c2ccncc2)c2c(O)n(-c3ccccc3C)c(=O)[nH]c2=O)c(=O)[nH]c1=O | 18.1 | -38.5 | 1.1 | 9.4 | -7.9
O=[N+]([O-])/C=C/c1c(Cl)cccc1Cl | -6.4 | 77.1 | -3.0 | 92.5* | 56.7*
CC(=O)OC(C)(C)/C=C/C(=O)C(C)(O)C1C(O)CC2(C)C3CC=C4C(CC(O)C(=O)C4(C)C)C3(C)C(=O)CC12C (stereo not given) | 78.3* | 84.7 | -83.2* | 97.2* | 88.9*
CC1=C(C)CC2(C(=O)NC(=O)NC2=O)C(C)C1 (stereo not given) | 8.5 | 2.3 | -1.9 | 3.1 | -9.0
COc1ccc(-n2nnnc2C(c2ccccc2)N2CCC3(CC2)C(=O)NCN3c2ccccc2)cc1 (stereo not given) | 11.7 | 16.7 | -26.6 | 34.5 | 13.4
CCOc1c(Cl)cc(CNCCc2c[nH]c3ccccc23)cc1OC | -0.5 | / | -8.3 | 59.5* | 18.1
COc1ccc(-n2c(/C=C/c3ccc(O)cc3)nc3ccccc3c2=O)cc1 | -42.5 | 18.5 | -4.0 | 38.1 | -12.8
CCCc1nc2ccc(Br)cc2c(=O)n1-c1ccc([N+](=O)[O-])c(C(F)(F)F)c1 | -6.6 | 92.8* | -20.6 | 55.1* | 43.4
S=C(NCCc1ccccc1)N1Cc2cc(Br)ccc2-n2nncc2C1 | 1.5 | 13.5 | 7.7 | 12.0 | -16.7
CC(=O)c1c(O)n(-c2cccc(Cl)c2)c(=O)[nH]c1=O (tested in a mixture with another compound) | 9.5 | -6.2 | 10.1 | 11.0 | -5.5
S=P(N1CCCCCC1)(N1CC1)N1CC1 | -1.2 | 19.4 | 12.5 | -9.9 | 3.8
C[C@H]1CN([C@@H](C)CO)C(=O)CCCn2nncc2CO[C@H]1CN(C)C(=O)Oc1ccc2ccccc2c1 | 6.3 | 2.9 | -2.1 | -7.6 | -0.9
CCN(CC)Cc1c[nH]c2ccccc12 | 9.0 | -0.2 | -0.9 | -5.8 | 12.8
Cc1cc(C)cc(N2C(=O)NC(=O)/C(=C\c3cccn3-c3ccccc3)C2=O)c1 | 42.9* | 74.0 | 4.9 | 75.0* | 27.7
COC1=C(C)C(=O)C2=C(C1=O)C(CO)N1C(C#N)C3CC4C(C1C2N1CCOC41)N3C (stereo not given) | 30.2 | -5.8 | -23.0 | 94.8* | 88.0*
O=C(c1ccc(Cl)cc1)C1CCCN(Cc2cccc3cccnc23)C1 (stereo not given) | 18.9 | -2.2 | -1.6 | 16.5 | 25.1
O=C1NC(=O)N(Cc2ccccc2)C(=O)/C1=C/C=C/c1ccco1 | 38.5 | 58.7 | 1.7 | 13.3 | 86.8*
CCOC(=O)C1CCN(/C=C2/C(=O)NC(=S)N(c3ccccc3F)C2=O)CC1 | 20.4 | -23.5 | 3.4 | 3.1 | -2.8
COc1ccc(CNCCc2c[nH]c3ccccc23)c(OC)c1C | 2.8 | 5.7 | -13.5 | 109.2* | 21.2
CC(O)C1C=CC=CC(=O)OC2CC3OC4C5OC5(C)CCC4(COC(=O)C4OC4(C)C(O)CO1)C2(C)C31CO1 (stereo not given) | 65.6* | 92.5* | -21.8 | 97.4* | 83.4*
C[N+]1(C)[C@@H]2CC[C@H]1CC(OC(=O)C(c1ccccc1)c1ccccc1)C2 (stereo not given in full) | 12.3 | -12.1 | 1.0 | 12.2 | -2.3
ClCCOCCCl | -13.6 | -3.9 | -2.5 | -8.5 | 13.8
SMILES | HIF-2a inh | Shn3 3UTR inh | KKLEB tox | Peg3 promoter | CF NFkB block
Clc1ccc(C[n+]2c(-c3ccccc3)cc(-c3ccccc3)cc2-c2ccccc2)cc1 | 12.7 | 76.9 | -32.2 | 88.4* | 43.0
CN1C(=O)/C(=C/c2cccn2-c2ccc3ccccc3c2)C(=O)NC1=S | -1.1 | 28.5 | 4.7 | 92.3* | 41.1
CCN[C@@H](C)Cc1cccc(C(F)(F)F)c1 | 7.5 | 0.0 | 11.8 | -0.7 | 5.2
CCN1C(=O)C(=C/C=C/c2ccco2)C(=O)N(CC)C1=S | 17.7 | -2.8 | 6.2 | 12.9 | -3.5
Cc1ccc(/C=C2\C(=O)NC(=S)N(c3ccc(F)cc3)C2=O)s1 | -85.5 | 34.7 | -0.7 | 107.0* | -45.3
COC(=O)c1nc(-c2ccc3c(n2)C(=O)C(N)=C(OC)C3=O)c(N)c(-c2ccc(OC)c(OC)c2O)c1C | 36.9 | 46.5 | -28.2 | 53.1* | 88.7*
CCC(=NCc1ccco1)c1c(O)n(-c2ccc(Cl)cc2)c(=O)[nH]c1=O | 9.3 | -0.6 | -3.6 | 3.8 | -26.4
C=C(C=O)CC1CC(O)[C@]2(C)OC3CC4OC5C[C@]6(C)O[C@]7(C)CCC8OC9C[C@]%10(C)OC%11C(C)=CC(=O)OC%11CC%10OC9C[C@@H](C)C8OC7CC6O[C@]5(C)CC5OC5C4OC3CC2O1 (stereo not given in full) | 93.7* | 59.3 | -69.5* | 99.8* | 90.6*
O=S(=O)(c1ccc(Cl)cc1)N1CC1c1ccccc1 (stereo not given) | 16.9 | -21.3 | -11.7 | 0.8 | 19.5
CC(C)N1C(=O)/C(=C/C=C/c2ccco2)C(=O)N(Cc2ccco2)C1=O | 52.7* | 51.5 | 9.9 | 31.8 | -25.4
Fc1ccc(CNCCc2c[nH]c3ccccc23)cc1 | 12.8 | 3.4 | -11.6 | -4.9 | -5.5
COC(=NC1CCCCC1)C(O)c1c[nH]c2ccccc12 (stereo not given) | 16.4 | 3.1 | 1.4 | -10.0 | 4.1
CC1=NNC(=O)C1Br (stereo not given) | 5.9 | 18.6 | -4.4 | 1.8 | -10.3
C[C@H](CO)N1C[C@H](C)[C@H](CN(C)C(=O)Oc2cccc3ccccc23)OCc2cnnn2CCCC1=O | 13.4 | -11.9 | 7.8 | -17.3 | -4.5
O=C(c1ccc(Cl)cc1)C1CCCN(Cc2cccc3ncccc23)C1 (stereo not given) | 11.2 | 85.5* | -11.8 | 2.1 | 4.3
CN(CCc1ccccc1)Cc1c[nH]c2ccccc12 | 11.5 | 35.7 | -2.6 | 68.5* | -31.3
CC(=O)Nc1ccc2c(c1)CC1(C(=O)N(C)C(=O)N(C)C1=O)C1CCCN21 (stereo not given) | 7.3 | 14.0 | -4.1 | -36.9 | 5.2
CC(=O)OC(C)(C)/C=C/C(=O)[C@](C)(O)[C@H]1[C@H](O)C[C@@]2(C)[C@@H]3CC=C4[C@H](C[C@H](O)C(=O)C4(C)C)[C@]3(C)C(=O)C[C@]12C | 79.1* | 97.5* | -85.9* | 102.6* | 84.3*
CC(C)n1c(O)c(C2c3cc(Cl)ccc3Oc3[nH]c(=O)n(C(C)C)c(=O)c32)c(=O)[nH]c1=O (stereo not given) | 94.5* | 79.0 | 1.0 | 115.4* | 91.4*
